The target of assay [1] is Glucocorticoid receptor (Homo sapiens) (UniProt P04150). Put plainly: GR-GFP Redistribution (AID 450;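 active = compounds whose dose series gives a full or clear partial fitted curve of increased nuclear translocation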; note: potency is the fitted concentration of half-maximal effect). As to conditions: U2OS GR-GFP nuclear translocation, laser cytometry, 2 h.
For assay [2] the target is unchanged. Kind of assay: GR-EFC Redistribution (AID 451; calls by dose curve; note: potency is the fitted concentration of half-maximal effect). The settings on record: CHO-K1 GR-EFC translocation, beta-gal luminescence, 2 h. Summed up: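 CHO-K1 cells stably expressing nuclear-localized β-gal enzyme acceptor and GR fused C-terminally to the enzyme donor fragment; ligand-driven nuclear translocation restores β-gal by complementation. Compounds titrated up to 46 uM final, 2 h at 37 °C; luminescence read.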

In assay [3] the target is Mitogen-activated protein kinase 10 (Mus musculus) (UniProt Q61831). Kind of assay: JNK3 AlphaScreen Assay (AID 530; active = well fitted curve in either direction with a large enough effect, not every such curve was filed as active;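 note: kinase came from lysate of stimulated human HepG2 cells; signal reports phosphorylation of biotinylated GST-cJun 1-79 at Ser73 with 10 µM ATP; % is set by controls: 0 for no effect and ±100 for the full control effect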). The settings on record: JNK3 lysate, c-Jun phosphorylation; series mostly up to 57.1 µM. Summed up:
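Phosphorylation of biotinylated GST-cJun(1-79) at Ser73 is measured by AlphaScreen proximity luminescence. Enzyme is JNK3 in HepG2 lysates activated with interleukin-1beta and tumor necrosis factor alpha; ATP is 10 uM final.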
Background: Alpha assays give light when donor and acceptor beads are brought close together.

The target in assay [4] is Cytochrome P450 3A4 (Homo sapiens) (UniProt P08684). Put plainly: qHTS Assay for Activators of Cytochrome P450 3A4 (AID 885). Note: nearly all actives have a fitted effect of over 65% in size. The settings on record: recombinant CYP3A4, Luciferin-PPXE luminescence, 60 min; series mostly up to 57.1 µM. The method, boiled down: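 Using 20nM recombinant human CYP3A4 in potassium phosphate (200mM), substrate Luciferin-PPXE at 25uM, luminescent luciferin detection followed a 60-min RT NADPH reaction; data scaled to 57 uM ketoconazole.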
Cytochrome P450 3A4 (Homo sapiens), sequence (P08684 whole entry, looked up): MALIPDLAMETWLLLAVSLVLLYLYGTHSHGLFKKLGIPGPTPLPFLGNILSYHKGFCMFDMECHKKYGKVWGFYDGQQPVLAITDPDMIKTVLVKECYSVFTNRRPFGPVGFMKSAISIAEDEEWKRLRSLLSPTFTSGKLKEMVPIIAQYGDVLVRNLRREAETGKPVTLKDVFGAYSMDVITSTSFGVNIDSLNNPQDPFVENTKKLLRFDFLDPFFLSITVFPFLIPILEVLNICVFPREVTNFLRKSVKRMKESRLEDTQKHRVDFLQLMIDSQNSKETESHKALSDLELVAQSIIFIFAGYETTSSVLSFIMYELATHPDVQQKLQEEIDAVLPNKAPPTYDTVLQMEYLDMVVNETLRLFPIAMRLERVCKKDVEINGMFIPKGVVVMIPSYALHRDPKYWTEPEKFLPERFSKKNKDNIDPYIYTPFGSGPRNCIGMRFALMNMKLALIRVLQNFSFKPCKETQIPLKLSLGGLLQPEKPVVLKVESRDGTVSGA
In general terms: In qHTS, concentration-response curves come from the screen itself.

The nature of assay [5]: qHTS Assay for Lipid Storage Modulators (AID 1519; calls by dose curve). As to conditions: Drosophila S3 cells, BODIPY lipid droplet/cell ratio, laser cytometry, cells loaded with oleic acid; for activity change, negative = inhibition: at 57.5 µM (top of the series). The method, boiled down: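 Cells seeded at 5,000 per well were treated with compounds over a concentration series and loaded with oleic acid (400 uM, as added). Lipid droplet fluorescence (488 nm excitation, 500-530 nm channel) was read by laser-scanning cytometry and normalized to 20 uM Triacsin C.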

Assay [6] has as its target Ubiquitin carboxyl-terminal hydrolase 1 (Homo sapiens) (UniProt O94782). Put plainly: Inhibitors of USP1/UAF1: Pilot qHTS (AID 504865).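 Note: rhodamine fluorescence freed from ubiquitin-rhodamine substrate followed over time; top concentration of the series differs between compounds; % is set by controls: 0 for no effect and ±100 for the full control effect; nearly all actives have a fitted effect of over 35% in size.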 As to conditions: purified USP1/UAF1, Ub-rhodamine cleavage fluorescence; series mostly up to 114 µM. The method, boiled down: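 In 50mM HEPES pH 7.8 containing 0.5mM EDTA, 1mM TCEP, 0.1 mg/ml BSA and 0.01% Tween-20, 1nM USP1/UAF1 is exposed to compound for 15 min, then Ub-Rho (150nM final) is added and fluorescence is read over time.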

In assay [7] the target is DNA dC->dU-editing enzyme APOBEC-3G (Homo sapiens) (UniProt Q9HC16). Kind of assay: qHTS for inhibitors of Vif-A3G interactions: Validation (AID 588379). Note: 0% is about no effect. The settings on record: Vif-A3G protein interaction assay; series mostly up to 46.1 µM. Summed up: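 Yellow fluorescence (Ex 488, Em 500-530) of Vif-coexpressing HeLa A3G-eYFP cells, scanned by Acumen cytometer, reports blocked A3G degradation. Cells plated at 700/well overnight at 37 deg C before compound addition, then a further overnight compound incubation at 37 deg C.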
DNA dC->dU-editing enzyme APOBEC-3G (Homo sapiens), sequence (Q9HC16 whole entry, looked up): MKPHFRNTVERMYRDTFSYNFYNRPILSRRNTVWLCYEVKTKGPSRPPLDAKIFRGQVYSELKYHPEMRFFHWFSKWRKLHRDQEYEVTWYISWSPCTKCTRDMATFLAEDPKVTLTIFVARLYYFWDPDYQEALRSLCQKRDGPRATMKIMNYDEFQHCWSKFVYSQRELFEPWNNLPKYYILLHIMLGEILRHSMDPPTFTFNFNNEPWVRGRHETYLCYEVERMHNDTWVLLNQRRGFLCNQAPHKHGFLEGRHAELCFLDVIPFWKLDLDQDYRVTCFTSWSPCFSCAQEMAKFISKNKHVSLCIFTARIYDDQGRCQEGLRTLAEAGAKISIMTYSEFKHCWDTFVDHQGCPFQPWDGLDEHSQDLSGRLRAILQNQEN

Assay [8] has as its system Zika virus NS2B-NS3 protease. Put plainly: Primary screen GU AMC qHTS for Zika virus inhibitors (AID 1347154).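 Note: 0% = no-inhibitor control and -100% = no-enzyme control; nearly all actives have a fitted effect of over 70% in size.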 As to conditions: Zika NS2B-NS3 unlinked protease, AMC fluorogenic substrate; series mostly up to 54.1 µM. The method, boiled down: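 Unlinked Zika NS2B hydrophilic domain/NS3 protease domain noncovalent complex (25 nM final) in 10 mM Tris-HCl pH 8.0, 0.01% Tween 20, with AMC peptide substrate. Fluorescence (ex 340, em 450 nm) change over 15 min, room temperature; percent inhibition fitted to 4-parameter Hill equation.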

Assay [9] is described as follows: Primary qHTS for small molecule stabilizers of the endoplasmic reticulum resident proteome: Secreted ER Calcium Modulated Protein (SERCaMP) assay (AID 1508630). Note: % is set by controls: 0 for no effect and ±100 for the full control effect. The settings on record: SH-SY5Y GLuc-SERCaMP (Gaussia luciferase released on ER calcium loss) secretion, thapsigargin, luminescence; series mostly up to 38.4 µM. The method, boiled down: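 The SH-SY5Y reporter protocol was run at 3 concentrations up to 38.3 uM (primary) or 11 concentrations (follow-up): 16 h compound, 100 nM thapsigargin for 4 h, then extracellular luciferase luminescence.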

Assay [10] addresses 3',5'-cyclic-AMP phosphodiesterase 4B (Homo sapiens) (UniProt Q07343). Kind of assay: qHTS Assay for Inhibitors of PDE-IV (AID 607; active = well fitted activation curve with a large enough effect in the main read-out, with a control signal flat, not every such curve was filed as active; note: % of control where 0% means no effect). The settings on record: HEK293 ACTOne CNG channel cells, membrane potential fluorescence; series mostly up to 22.9 µM. Summed up:
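Live HEK293 cells with a modified cyclic nucleotide-gated (CNG) channel report intracellular cAMP via membrane-potential dye fluorescence (ex 535/em 590 nm). Endogenous PDE-IV was targeted. Compounds were tested at up to 22.9 uM final; RO 20-1724 100 uM served as control.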

Assay [11] addresses Cytochrome P450 2C19 (Homo sapiens) (UniProt P33261). Put plainly: qHTS Assay for Inhibitors and Substrates of Cytochrome P450 2C19 (AID 899). Note: nearly all actives have a fitted effect of over 60% in size. Note: potency is the fitted concentration of half-maximal effect. The settings on record: recombinant CYP2C19, luciferin-H EGE luminescence; series mostly up to 57.1 µM. Summed up:
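NADPH-dependent conversion of Luciferin-H EGE (10uM, at KM) by 5nM enzyme in 50mM KPO4, 60 min at 37C following 10 min compound preincubation. Stopped with luciferin detection buffer; luminescence read after 20 min.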

The nature of assay [12]: AP1 Signaling Pathway (AID 357; active = well fitted curve in either direction with a large enough effect, not every such curve was filed as active; note: % is set by controls: 0 for no effect and ±100 for the full control effect). As to conditions: ME-180 AP-1-bla reporter, EGF-induced, beta-lactamase ratio, 5 h; at 38 µM (top of the series). The method, boiled down:
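AP-1-bla ME-180 cells with beta-lactamase reporter under AP-1 response element, stimulated with EC50 EGF; compounds titrated, 5 hours at 37 degrees Celsius. CCF4 read at 460/530 nm ratio; positive and negative modulators judged by AC50.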

A short description of assay [13]: NFAT Signaling Pathway (AID 444; active = well fitted curve in either direction with a large enough effect, not every such curve was filed as active;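 note: carbachol stimulus at about its EC50 of 1 µM final; % is set by controls: 0 for no effect and ±100 for the full control effect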). As to conditions: Jurkat NFAT-bla M1, carbachol, beta-lactamase ratio, 5 h; at 38 µM (top of the series). The method, boiled down: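 Jurkat cells carrying an NFAT-driven β-lactamase reporter and co-transfected muscarinic M1 receptor were treated with compound plus carbachol (1 uM final, an EC50 level) for 5 h at 37 °C. CCF4 loading followed for 1 h at RT; 460/530 nm ratio gave %activity.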

Assay [14] can be described thus: Stat Signaling Pathway (AID 446; active = well fitted curve in either direction with a large enough effect, not every such curve was filed as active). As to conditions: ME-180 (cervical carcinoma) SIE beta-lactamase reporter, IL-6 stimulated, 5 h; at 38 µM (top of the series). Summed up: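 Overnight-plated ME-180 cells bearing a STAT Inducible Element beta-lactamase reporter; 5 h co-exposure to compound and 40 pM IL-6; values normalized to 300 pM IL-6 and 125 nM JAK inhibitor controls.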
The target in assay [15] is Guanine nucleotide-binding protein G(i) subunit alpha-1 (Homo sapiens) (UniProt P63096). Kind of assay: qHTS Assay for Inhibitors of RGS12 GoLoco Motif Activity (Green Fluorophore) (AID 879).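 Note: 0% = labeled peptide with Gαi1 and full inhibition = labeled peptide alone without protein; negative values mean loss of peptide binding seen as reduced polarization.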 As to conditions: Galphai1/FITC-RGS12 GoLoco peptide, fluorescence polarization; series mostly up to 57.1 µM. Summed up:
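A drop in FITC polarization marked displacement of the FITC-tagged RGS12 GoLoco peptide (10 nM) from Gαi1 (50 nM). Compounds were incubated 10 min at room temperature in Tris pH 7.5 buffer containing 150 mM NaCl, 0.1 mM GDP and 0.05% NP40; unlabeled peptide titration served as control.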

Assay [16] is described as follows: qHTS Assay for Identification of Small Molecule Agonists for Thrombopoietin (TPO) Signaling Pathway (AID 917). Note: % is set by controls: 0 for no effect and ±100 for the full control effect. As to conditions: TPO signaling pathway reporter cells, agonist qHTS, stimulated with TPO at its EC50; series mostly up to 38.5 µM. The method, boiled down: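 Cell-based luciferase reporter screen. Mouse Ba/F3 line stably expressing human TPO receptor; IL-3 removed overnight before plating. Co-treatment with compound and EC50 TPO (26 pM), 24 hrs at 37 C, then luminescence.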

The target of assay [17] is Pyruvate kinase (Leishmania mexicana) (UniProt Q27686). Kind of assay: qHTS Validation Assay for Inhibitors of Leishmania Mexicana Pyruvate Kinase (AID 945).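 Note: 0% = DMSO only neutral control wells.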 The settings on record: purified L. mexicana pyruvate kinase, enzyme activity, E451W mutant enzyme; series mostly up to 57.5 µM. The method, boiled down:
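Read-out: luminescence from PKLight stop/detection reagent, data normalized to DMSO. Reaction: 0.2 nM E451W LmPYK, 0.5 mM PEP, 0.1 mM ADP, pH 7.2, 1 h room temperature.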

In assay [18] the target is Alpha-galactosidase A (Homo sapiens) (UniProt P06280). Put plainly: Counterscreen for Glucocerebrosidase Inhibitors: qHTS Assay for Human alpha-Galactosidase at pH 4.5 (AID 992). Note: 0% is about no effect. The settings on record: purified enzyme, fluorogenic substrate; series mostly up to 76.9 µM. Summed up: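 Each compound is preincubated briefly with 2 nM enzyme before substrate addition (80 uM); plates then sit 20 min at ambient temperature, are quenched with 1M NaOH/1M glycine, and read fluorometrically.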
Alpha-galactosidase A (Homo sapiens), sequence (P06280 whole entry, looked up): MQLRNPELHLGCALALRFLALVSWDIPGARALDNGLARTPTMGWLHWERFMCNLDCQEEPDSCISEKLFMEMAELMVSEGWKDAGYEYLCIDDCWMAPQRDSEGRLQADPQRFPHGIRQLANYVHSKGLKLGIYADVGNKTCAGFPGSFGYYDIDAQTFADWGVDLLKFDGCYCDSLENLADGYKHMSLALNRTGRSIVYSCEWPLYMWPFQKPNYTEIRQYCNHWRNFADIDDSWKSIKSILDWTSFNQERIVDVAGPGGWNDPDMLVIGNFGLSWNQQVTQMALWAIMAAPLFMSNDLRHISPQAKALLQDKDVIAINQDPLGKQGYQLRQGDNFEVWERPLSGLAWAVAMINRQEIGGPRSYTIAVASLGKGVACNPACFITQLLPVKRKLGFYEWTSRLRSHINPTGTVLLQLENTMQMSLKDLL

For assay [19], the target named is alpha-glucosidase (Oryza sativa, rice) (UniProt Q653V4). Put plainly: Counterscreen for Glucocerebrosidase Inhibitors: qHTS Assay for Rice alpha-Glucosidase at pH 5.0 (AID 997).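 Note: 0% = full activity with enzyme and -100% = basal without enzyme.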 As to conditions: rice alpha-glucosidase enzyme activity; series mostly up to 76.9 µM. Summed up:
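Endpoint fluorogenic assay at pH 5.0: compounds (0.7 nM to 77 uM) titrated against 4 nM rice enzyme and 400 uM 4-MU-alpha-glucoside for 20 min at room temperature; NaOH/glycine stop, read ex 365/em 440 nm, Hill-fitted AC50.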
(Counterscreens check selectivity or assay interference.)

The mark [20] stands for this setting: measured here: cell count channel max response.
[21] abbreviates: measured here: lipid channel max response.

“And” between values parts separate entries of the source, which are not always exact repeats. Equal values may be shown once. Results filed as inconclusive are left out. The source made the active and inactive calls. Unless noted, calls come from the whole dose curve; as a rule, active = well fitted curve in the direction sought with a large enough effect; inconclusive = small, poorly fitted or top-dose-only effect, or another doubt; inactive = no such curve, though single readings can be large; an effect the other way counts as inactive or inconclusive. Residues, ends and D or L forms follow the SMILES beside them.

Cytochrome P450 2C19 (Homo sapiens), sequence (P33261 whole entry, looked up): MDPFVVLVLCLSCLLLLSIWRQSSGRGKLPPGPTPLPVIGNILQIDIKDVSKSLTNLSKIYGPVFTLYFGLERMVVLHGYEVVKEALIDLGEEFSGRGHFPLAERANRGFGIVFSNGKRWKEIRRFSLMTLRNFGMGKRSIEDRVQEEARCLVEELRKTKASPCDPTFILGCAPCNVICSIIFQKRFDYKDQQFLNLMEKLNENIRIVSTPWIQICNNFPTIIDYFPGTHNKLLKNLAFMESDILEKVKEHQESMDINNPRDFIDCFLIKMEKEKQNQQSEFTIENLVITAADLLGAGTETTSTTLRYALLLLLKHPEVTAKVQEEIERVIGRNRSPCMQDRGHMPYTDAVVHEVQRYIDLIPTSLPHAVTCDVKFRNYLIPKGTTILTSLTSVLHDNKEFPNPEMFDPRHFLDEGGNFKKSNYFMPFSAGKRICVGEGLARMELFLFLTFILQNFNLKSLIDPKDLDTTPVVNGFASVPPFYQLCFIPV
Ubiquitin carboxyl-terminal hydrolase 1 (Homo sapiens), sequence (O94782 whole entry, looked up): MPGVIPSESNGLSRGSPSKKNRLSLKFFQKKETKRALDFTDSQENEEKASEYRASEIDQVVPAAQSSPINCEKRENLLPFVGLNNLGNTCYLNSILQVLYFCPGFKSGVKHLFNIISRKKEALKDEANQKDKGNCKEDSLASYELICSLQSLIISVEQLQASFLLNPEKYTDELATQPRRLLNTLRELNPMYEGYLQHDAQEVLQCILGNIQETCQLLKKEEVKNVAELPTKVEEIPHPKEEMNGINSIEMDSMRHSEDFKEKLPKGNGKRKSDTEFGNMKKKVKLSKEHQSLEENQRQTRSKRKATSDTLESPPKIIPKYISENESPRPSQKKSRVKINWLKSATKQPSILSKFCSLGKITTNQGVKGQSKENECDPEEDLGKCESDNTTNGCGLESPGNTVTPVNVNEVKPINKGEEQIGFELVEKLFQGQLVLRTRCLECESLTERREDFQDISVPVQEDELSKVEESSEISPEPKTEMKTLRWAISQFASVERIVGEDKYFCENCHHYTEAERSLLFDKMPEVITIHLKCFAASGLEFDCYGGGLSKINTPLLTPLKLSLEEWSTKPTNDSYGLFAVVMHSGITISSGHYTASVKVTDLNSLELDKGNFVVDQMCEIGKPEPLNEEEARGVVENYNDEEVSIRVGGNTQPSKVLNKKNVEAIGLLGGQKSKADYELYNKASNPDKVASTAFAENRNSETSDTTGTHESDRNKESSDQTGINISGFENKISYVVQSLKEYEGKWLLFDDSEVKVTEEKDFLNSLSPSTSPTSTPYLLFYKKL
Glucocorticoid receptor (Homo sapiens), sequence (P04150 whole entry, looked up, the tested form may be a part): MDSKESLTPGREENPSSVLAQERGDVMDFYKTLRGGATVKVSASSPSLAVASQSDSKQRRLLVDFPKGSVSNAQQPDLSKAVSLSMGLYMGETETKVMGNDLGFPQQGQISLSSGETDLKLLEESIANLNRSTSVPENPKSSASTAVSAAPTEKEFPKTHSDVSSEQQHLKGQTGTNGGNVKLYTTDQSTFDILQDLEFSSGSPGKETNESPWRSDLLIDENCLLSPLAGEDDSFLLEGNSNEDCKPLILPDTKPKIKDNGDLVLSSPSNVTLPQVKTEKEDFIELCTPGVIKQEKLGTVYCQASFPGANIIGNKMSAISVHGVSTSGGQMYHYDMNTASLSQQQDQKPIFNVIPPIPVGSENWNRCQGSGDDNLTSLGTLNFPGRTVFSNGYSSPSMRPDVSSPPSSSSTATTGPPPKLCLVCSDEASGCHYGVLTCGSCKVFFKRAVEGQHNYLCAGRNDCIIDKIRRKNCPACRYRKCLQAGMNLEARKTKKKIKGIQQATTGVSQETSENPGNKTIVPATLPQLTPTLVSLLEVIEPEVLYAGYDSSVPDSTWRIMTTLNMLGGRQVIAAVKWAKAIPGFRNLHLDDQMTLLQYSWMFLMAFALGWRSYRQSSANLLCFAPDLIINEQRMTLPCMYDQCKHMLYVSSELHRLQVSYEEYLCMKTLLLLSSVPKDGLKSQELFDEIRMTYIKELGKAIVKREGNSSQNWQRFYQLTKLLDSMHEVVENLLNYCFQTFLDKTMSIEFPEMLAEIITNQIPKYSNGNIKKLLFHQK
3',5'-cyclic-AMP phosphodiesterase 4B (Homo sapiens), sequence (Q07343 whole entry, looked up): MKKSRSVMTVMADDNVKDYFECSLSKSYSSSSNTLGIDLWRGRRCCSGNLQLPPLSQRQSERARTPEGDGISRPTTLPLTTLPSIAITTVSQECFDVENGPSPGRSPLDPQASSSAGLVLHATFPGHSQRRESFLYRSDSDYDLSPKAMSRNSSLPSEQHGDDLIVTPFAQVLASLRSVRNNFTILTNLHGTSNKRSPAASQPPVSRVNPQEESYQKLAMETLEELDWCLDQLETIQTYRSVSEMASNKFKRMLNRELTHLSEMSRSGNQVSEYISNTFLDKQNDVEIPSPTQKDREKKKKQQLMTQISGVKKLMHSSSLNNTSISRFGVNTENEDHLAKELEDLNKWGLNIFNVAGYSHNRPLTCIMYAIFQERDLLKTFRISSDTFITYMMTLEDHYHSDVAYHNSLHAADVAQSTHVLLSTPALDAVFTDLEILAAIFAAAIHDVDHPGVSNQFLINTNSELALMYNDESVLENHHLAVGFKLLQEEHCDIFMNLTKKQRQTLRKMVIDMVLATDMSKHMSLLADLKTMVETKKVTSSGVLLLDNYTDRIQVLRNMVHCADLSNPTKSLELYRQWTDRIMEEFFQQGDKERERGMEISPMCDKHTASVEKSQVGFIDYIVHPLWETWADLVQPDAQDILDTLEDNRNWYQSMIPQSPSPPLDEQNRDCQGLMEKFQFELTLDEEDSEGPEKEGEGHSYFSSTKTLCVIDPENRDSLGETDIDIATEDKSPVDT
Guanine nucleotide-binding protein G(i) subunit alpha-1 (Homo sapiens), sequence (P63096 whole entry, looked up): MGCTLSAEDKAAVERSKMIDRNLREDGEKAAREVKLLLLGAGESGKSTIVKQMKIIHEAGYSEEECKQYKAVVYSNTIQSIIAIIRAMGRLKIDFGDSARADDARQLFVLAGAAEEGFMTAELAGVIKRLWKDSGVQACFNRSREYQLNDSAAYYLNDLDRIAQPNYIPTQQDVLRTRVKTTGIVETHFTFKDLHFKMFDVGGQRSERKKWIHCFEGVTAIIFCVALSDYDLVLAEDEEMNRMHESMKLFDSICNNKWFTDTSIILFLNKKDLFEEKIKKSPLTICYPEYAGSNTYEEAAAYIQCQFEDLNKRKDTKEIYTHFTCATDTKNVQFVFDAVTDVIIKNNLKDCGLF
Pyruvate kinase (Leishmania mexicana), sequence (Q27686 2-499 E452W): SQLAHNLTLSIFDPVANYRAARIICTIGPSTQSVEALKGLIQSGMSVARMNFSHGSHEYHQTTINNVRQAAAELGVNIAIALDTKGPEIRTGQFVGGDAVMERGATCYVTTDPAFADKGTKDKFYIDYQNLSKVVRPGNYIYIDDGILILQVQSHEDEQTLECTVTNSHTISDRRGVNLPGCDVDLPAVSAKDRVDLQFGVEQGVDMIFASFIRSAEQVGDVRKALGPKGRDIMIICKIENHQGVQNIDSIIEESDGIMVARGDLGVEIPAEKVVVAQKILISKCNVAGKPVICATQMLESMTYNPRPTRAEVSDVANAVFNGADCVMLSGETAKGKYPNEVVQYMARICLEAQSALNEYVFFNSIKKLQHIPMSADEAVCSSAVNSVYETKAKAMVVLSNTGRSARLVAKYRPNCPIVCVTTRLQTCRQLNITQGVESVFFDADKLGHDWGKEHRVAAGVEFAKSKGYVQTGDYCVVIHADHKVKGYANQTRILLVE

On to `O=C(O)CCC/C=C\C[C@@H]1CO[C@H](C(F)(F)F)O[C@@H]1c1ccccc1O`, for which the Potency in assay [1] and in [2] was > 46 µM (inactive) in each case. Further, the Potency result in assay [3], in assay [4], in assay [6], in assay [7], in assay [8] and in assay [9] was “inactive” in each case. Further, in [5], the activity change, negative = inhibition was 0.11% (inactive). The max response in assay [5] (setting [20]) was -8.58%; in [5] (setting [21]), -8.44%.
Regarding `CC(=O)NCC(=O)N[C@H](CCC(=O)O)C(=O)O` (HELM PEPTIDE1{[ac].G.[dE]}$$$$V2.0), the Potency in [1] and in assay [2] was > 46 µM (inactive) throughout. The Potency entry in [10], in assay [6], in assay [7], in [8] and in [9] was “inactive” each time. For the same compound, in assay [5], the activity change, negative = inhibition is 3.36% (inactive). Moreover, the max response stood at 6.18% in assay [5] (setting [20]) and 9.84% in assay [5] (setting [21]).
As for `CCCCCC(=O)O[C@H](CC(=O)O)C[N+](C)(C)C`, the Potency in assay [1] and in assay [2] was > 46 µM (inactive) in each case. Also, the Potency result in assay [3], in [6], in assay [7], in assay [8] and in assay [9] was “inactive” throughout. For the same compound, in [5], the activity change, negative = inhibition is 1.82% (inactive). Besides, the max response in assay [5] (setting [20]) is 0.652%; in [5] (setting [21]), 2.66%.
Turning to `O=C(O)[C@H]1CN[C@H](C(=O)O)C1`, the Potency in assay [1] and in [2] was > 46 µM (inactive) each time. Further, the Potency result in assay [11], in assay [6], in assay [7], in assay [8] and in assay [9] was “inactive” throughout. Further, in [5], the activity change, negative = inhibition was 1.7% (inactive). The max response in assay [5] (setting [20]) was -9.77%; in [5] (setting [21]), -9.55%.
Consider `COC(=O)C1=C(C)NC(C)=C([N+](=O)[O-])[C@H]1c1ccccc1C(F)(F)F`, for which the activity change, negative = inhibition in assay [12] was -27.8% (inactive); in assay [13] it was -15.3% (inactive). For the same compound, the activity, negative = inhibition in [14] is 13.2% (inactive). In addition, the Potency was > 46 µM (inactive) in [1]; > 46 µM (inactive) in [2]; 1.26 µM (active) and 158 nM (active) in assay [11]. In addition, the Potency entry in assay [3], in [10], in [4], in assay [16], in assay [17] and in assay [7] was “inactive” in each case. In addition, the Potency entry in assay [8] and in [9] was “inactive” each time. The result in [15], in assay [18] and in assay [19] was inactive.

(Values after PubChem BioAssay (NCATS).)
